{"source": "PubChem BioAssay AID2284425", "about": "(EPA ToxCast)", "note": "Records with an inconclusive call do not appear. Activity calls are given as the source filed them. Rule for the calls: active = hit-call score of the fitted dose curve at least 0.9, where 1 is the maximum; inconclusive = response in the unintended direction; inactive = score below 0.9.", "data": [{"test_system": "Brachyury (BRA), TBXT (gene 6862)", "experiment": "CCTE_Deisenroth_DEVTOX-GLR_Ecto_BRA: CCTE's DevTox GLR-Ecto Assay Evaluation of Brachyury (BRA) Protein Expression, Deisenroth Lab", "description": "CCTE_Deisenroth_DEVTOX-GLR_Ecto assay is a cell-based, multiplex-readout assay that uses RUES2-GLR, a human pluripotent cell line, with measurements taken at 48 hours after chemical dosing in a 384-well microplateCCTE_Deisenroth_DEVTOX-GLR_Ecto_BRA is 1 of 4 assay components calculated from the CCTE_Deisenroth_DEVTOX-GLR_Ecto assay and it measures an the percentage of cells in an mesoderm state. Using a type of inducible fluorescent protein reporter, gain-of-signal activity can be used to understand changes in gene expression with fluorescent microscopy. The percentage of BRA+ cells are determined by calculating the number of BRA+ cells divided by the cell count. To generalize the intended target to other relatable targets, this assay component is annotated to the transcription factor intended target family, where the subfamily is T-box protein.Data from the assay component CCTE_Deisenroth_DEVTOX-GLR_Ecto_BRA was analyzed as 1 assay endpoint. The endpoint is the percent BRA+ cell population minus the 0.2% DMSO control in the CCTE_Deisenroth_DEVTOX-GLR_Ecto assay. Furthermore, this assay endpoint can be referred to as a secondary readout, because this assay has produced multiple assay endpoints where this one serves as a measure of mesoderm differentiation.\nAll assay protocols are aligned to the DevTox GLR-Endo assay workflow (Gamble 2022). Cells are seeded into 384-well microplates for 24 hours prior to initiating differentiation in defined media for a total duration of 48 hours. A total of two chemical exposures are administered in 24-hour intervals during the 48-hour differentiation period. At the assay termination point, cells are fixed and stained with a fluorescent dye demarcating the nucleus. High-content imaging is used to acquire brightfield and fluorescent channel images across 5 fields per well. Cell identification and mean biomarker fluorescence intensities are calculated with image analysis software to determine the total cell counts for viability assessment and the biomarker expression frequency for each lineage-dependent assay. A typical experimental design tests a 10-point concentration series (1 nM - 200 uM) for 28 compounds in single technical replicate. Assay plate controls include non-differentiated pluripotent cells (baseline control), lineage-specific differentiated cells (differentiation control), and DMSO solvent exposed differentiated cells (solvent control). Experiments typically comprise a minimum of four experimental replicates (n=4).", "values": [{"smiles": "CC/C(=C(/CC)c1ccc(O)cc1)c1ccc(O)cc1", "outcome": "inactive"}, {"smiles": "O=c1[nH]cc(F)c(=O)[nH]1", "AC50": "1.95 µM (active)"}, {"smiles": "Nc1cccc2c1C(=O)N(C1CCC(=O)NC1=O)C2=O", "note": "(stereo not given)", "AC50": "39.1 µM (active)"}, {"smiles": "CCN(CC)CCNC(=O)c1c(C)[nH]c(/C=C2\\C(=O)Nc3ccc(F)cc32)c1C", "AC50": "1.12 µM (active)"}, {"smiles": "CC1=C(/C=C/C(C)=C/C=C/C(C)=C/C(=O)O)C(C)(C)CCC1", "AC50": "142 µM (active)"}, {"smiles": "O=C1NS(=O)(=O)c2ccccc21", "outcome": "inactive"}, {"smiles": "CC1(C)S[C@@H]2[C@H](NC(=O)Cc3ccccc3)C(=O)N2[C@H]1C(=O)O", "outcome": "inactive"}, {"smiles": "CC(C)(c1ccc(O)cc1)c1ccc(O)cc1", "outcome": "inactive"}, {"smiles": "CS(=O)(=O)OCCCCOS(C)(=O)=O", "outcome": "inactive"}, {"smiles": "CC1=C(/C=C/C(C)=C/C=C/C(C)=C\\C(=O)O)C(C)(C)CCC1", "AC50": "143 µM (active)"}, {"smiles": "Nc1nc2ncc(CNc3ccc(C(=O)N[C@@H](CCC(=O)O)C(=O)O)cc3)nc2c(=O)[nH]1", "outcome": "inactive"}, {"smiles": "CCCC(CCC)C(=O)O", "outcome": "inactive"}, {"smiles": "CC(=O)Nc1ccc(O)cc1", "outcome": "inactive"}, {"smiles": "CN(Cc1cnc2nc(N)nc(N)c2n1)c1ccc(C(=O)N[C@@H](CCC(=O)O)C(=O)O)cc1", "outcome": "inactive"}, {"smiles": "O=C1NC(=O)C(c2ccccc2)(c2ccccc2)N1", "outcome": "inactive"}]}]}
